The whole screen tested about 340,000 compounds, of which about 2,100 (0.62%) were called active. These entries were drawn from the full list. Results with a measured potency or affinity are listed apart. Unmarked numbers belong to inactive results.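 The calls were made as follows: active = first-screen hits whose inhibition reached a set limit at any dose in the follow-up dose series; inconclusive = inhibition above the set first-screen limit but never retested; inactive = the rest.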
Biological target: Rac GTPase-activating protein 1 (Homo sapiens) (UniProt Q9H0H5)
Assay: MgcRacGAP GTPase-activating activity inhibitors, confirmation, biochemical, ADP Hunter fluorescence, primary and confirmatory (AID 624330);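 also: fluorescence reports GDP produced by GAP-driven GTP hydrolysis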
Details: MgcRacGAP-stimulated Rac1 GTP hydrolysis, at 30 µM, stronger effect = higher value, GST-tagged Rac1 F28L mutant substrate

Sequence of Rac GTPase-activating protein 1 (Homo sapiens) (Q9H0H5 whole entry, looked up): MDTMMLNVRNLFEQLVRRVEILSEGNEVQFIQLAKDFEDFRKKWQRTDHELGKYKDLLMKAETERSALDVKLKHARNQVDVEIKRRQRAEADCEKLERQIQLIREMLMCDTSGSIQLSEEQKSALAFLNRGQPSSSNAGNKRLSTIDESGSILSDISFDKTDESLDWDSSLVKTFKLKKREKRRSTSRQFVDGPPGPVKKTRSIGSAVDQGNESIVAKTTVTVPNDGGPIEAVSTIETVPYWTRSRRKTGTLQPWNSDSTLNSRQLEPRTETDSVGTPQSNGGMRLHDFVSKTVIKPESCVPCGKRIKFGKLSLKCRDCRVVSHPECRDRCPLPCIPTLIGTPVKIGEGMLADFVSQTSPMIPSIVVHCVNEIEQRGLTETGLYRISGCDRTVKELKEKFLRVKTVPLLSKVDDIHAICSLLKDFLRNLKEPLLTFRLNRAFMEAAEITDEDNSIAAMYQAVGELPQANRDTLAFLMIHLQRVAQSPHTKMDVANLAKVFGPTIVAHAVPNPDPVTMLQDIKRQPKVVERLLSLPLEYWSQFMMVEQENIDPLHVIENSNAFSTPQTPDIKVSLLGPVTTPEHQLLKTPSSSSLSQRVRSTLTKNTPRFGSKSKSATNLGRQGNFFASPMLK

Compound | inhibition
O=C(NCc1ccccc1)C1=C[C@H](c2csc3ccccc23)C[C@H](OCCCCO)O1 | 5.83%
COc1cccc(/C=N/NC(=O)c2nnn(-c3nonc3N)c2C(C)C)c1 | 2.84%
Cc1nonc1C(=O)N/N=C/c1cccc(O)c1 | 5.55%
Cc1nonc1C(=O)N/N=C/c1ccc([N+](=O)[O-])o1 | 6.74%
COc1cc(/C=N/NC(=O)c2c(C)nnn2-c2nonc2N)ccc1O | 21.5%
Cc1nonc1C(=O)N/N=C/c1ccncc1 | 4.44%
Cc1nnn(-c2nonc2N)c1C(=O)N/N=C/c1ccccc1O | 5.56%
COc1cc(/C=N/NC(=O)c2nnn(-c3nonc3N)c2C(C)C)ccc1OCc1ccccc1 | 12.2%
Cc1nonc1C(=O)N/N=C/c1ccccc1 | 7.47%
Cc1cc(NC(=O)COC(=O)c2cc([N+](=O)[O-])ccc2N2CCOCC2)ccc1Br | -0.1%
O=C(COc1ccccc1F)NC12CC3CC(CC(C3)C1)C2 | 9.07%
CCN(CC(=O)Nc1c(F)cccc1F)C(=O)c1ccc(=O)n(C)n1 | 7.24%
CN(C)CCNC(=O)C(=O)NCC1OCCCN1S(=O)(=O)c1cccs1 (stereo unspecified) | 5.17%
CCN(CC)CCN(CC(=O)Nc1c(C)cc(C)cc1C)C(=O)c1ccccc1 | 14.8%
CCN(CC)C(=O)CSc1nc2ncc(Br)cc2[nH]1 | 1.23%
CCCCN(C)C(=O)c1ccc2c(c1)N(CC)C(=O)c1ccccc1S2=O (stereo unspecified) | 7.28%
COc1ccc(/C=N/NC(=O)c2nonc2N)cc1OC | 11.7%
COc1ccc(/C=N/NC(=O)c2nonc2C)cc1 | 17.8%
Cc1nonc1C(=O)N/N=C/c1cc2c(cc1Br)OCO2 | -12.5%
O=C(N/N=C/c1ccc(O)cc1O)C(=O)N/N=C/c1ccc(O)cc1O | 16.7%
COc1ccnc(N=CNOCc2ccc(Cl)cc2)c1C#N | 13.5%
COc1ccc(NS(=O)(=O)c2c(C)[nH]c(=O)[nH]c2=O)cc1OC | 8.91%
Cc1cccc(N(C)S(=O)(=O)c2ccc3[nH]cc(C(=O)N4CCOCC4)c(=O)c3c2)c1 | -3.07%
CCOC(=O)Cc1nnc(NCc2ccccc2)c2ccccc12 | 6.91%

Compound | inhibition
Cc1cccc(N(CC(=O)NCC2CCCO2)C(=O)CCC(=O)Nc2cc(C)on2)c1 (stereo unspecified) | 4.72%
CC(C)(C)n1cnc2cc(NCc3ccccc3O)ccc21 | 13.7%
COc1cccc(CNc2ccc3c(c2)nc(C)n3C)c1OC | 30.5%
COc1cccc(CNc2ccc3c(c2)ncn3C(C)C)c1OC | 24.5%
Cn1cnc2cc(NCc3ccccc3Cl)ccc21 | 26.5%
Cc1noc(C)c1NC(=O)Nc1cccc2c1O[C@@H](CN(C)Cc1ccc3c(c1)OCO3)[C@@H](C)CN([C@H](C)CO)C2=O | 4.09%
CCN1CCCC1CNC(=O)c1ccc(Sc2ccccc2Cl)c([N+](=O)[O-])c1 (stereo unspecified) | 4.96%
Cc1c(O)ccc2c(CN3CCOCC3)cc(=O)oc12 | 17.9%
Cc1cc(=O)oc2c(CN3CCCCC3)c(O)ccc12 | 2.34%
Cc1cc(=O)oc2c(CN3CCCC3)c(O)ccc12 | 6.69%
Cc1ccc2c(CN3CCOCC3)cc(=O)oc2c1C | 3.73%
CC1CCN(CC(O)COc2cccc(F)c2)CC1 (stereo unspecified) | 2.16%
NC(=O)c1ccc(NC(=O)CN2CCN(C(=O)c3ccco3)CC2)cc1 | 13.6%
CSc1cccc(CN2CCCC(CNC(=O)c3ccco3)C2)c1 (stereo unspecified) | 8.31%
Cc1c(NC(=O)Nc2ccc(Cl)c(Cl)c2)sc(=S)n1C | -8.84%
N#C/C(=C/c1cc(Cl)c(O)c(Cl)c1)C(=O)N1CCCCC1 | 10.9%
N#C/C(=C\c1cccc(O)c1)C(=O)N1CCCCC1 | 11.3%
O=C(O)c1c2c(nc3ccccc13)/C(=C/c1ccc(OC(F)F)cc1)CCC2 | 9.02%
O=C(O)c1ccc(/C=C2\CCCc3c2nc2ccccc2c3C(=O)O)cc1 | 3.69%
CN(C)C(=O)CCc1ccc2c3c([nH]c2c1)[C@]1(C)[C@@H](C(=O)N2CCOCC2)C[C@H](CC(=O)NCc2cccc(C(F)(F)F)c2)C(=O)N1CC3 | -2.92%
C/C(=N/NC(=O)c1cccc(Br)c1)C1CC2CCC1C2 (stereo unspecified) | -6.86%
Cc1ccc(/C=C(/C#N)c2nc(CCN3C(=O)c4ccccc4C3=O)cs2)cc1 | 9.96%
CN1CCN(C(=O)NC2CCCCC2)CC1 | 13%
CC(C(=O)NC(=O)NC1CCCCC1)N1CCN(c2ccccn2)CC1 (stereo unspecified) | 4.4%

Compound | inhibition
CC(C(=O)NC1CCCC1)N1CCN(Cc2ccccc2)CC1 (stereo unspecified) | 9.35%
COc1ccc(N2CCN(C(C)C(=O)N3CC(C)OC(C)C3)CC2)cc1 (stereo unspecified) | 26.9%
CC(C(=O)NC(=O)NC1CCCCC1)N1CCN(C(c2ccccc2)c2ccccc2)CC1 (stereo unspecified) | 4.85%
CCN1CCN(C(C(=O)NC2CCCCC2)c2ccc(Cl)cc2)CC1 (stereo unspecified) | 2.93%
CN1CCC(NC(=O)NC2CCCCC2)CC1 | 4.99%
COc1ccc(N2CCN(C(C)C(=O)N3CCc4ccccc43)CC2)cc1 (stereo unspecified) | 19.8%
C=CCN1C(=O)CS/C1=N\S(=O)(=O)c1ccc(Cl)cc1 | -1.54%
CCOC(=O)c1c(C)n(C)c2ccc(OC)c([N+](=O)[O-])c12 | 8.57%
CCCOc1c(Br)cc(C(=O)NCC)cc1OC | 13%
CSCCC(NS(=O)(=O)c1ccc2c(c1)oc(=O)n2C)C(=O)NCc1ccc(C)cc1 (stereo unspecified) | 9.41%
CCCNC(=O)c1ccc(OC)cc1OC | -1.98%
Cc1cccc(N=C2CCCC2C(=O)Nc2cccc(C)c2C)c1C (stereo unspecified) | 5.77%
NC(=O)c1ccsc1NC(=O)COC(=O)c1cc(Cl)ccc1O | 0.77%
CC(=O)NC(C(=O)c1ccccc1)N1CCCCC1 (stereo unspecified) | 13.8%
Cc1ccc(/C=C2/NC(=O)[C@H](C)NC2=O)cc1 | 6.59%
CCN1C(=NCCOC)N[C@@H](CCc2ccccc2)[C@H](C(=O)OC)[C@H]1C | 12.5%
C=C(C)CSc1nc2sc3c(c2c(=O)n1-c1ccccc1)CCN(C)C3 | 11.6%
COc1cccc(N2CCN(C(=O)NC3CCCCC3)CC2)c1 | 2.77%
O=C(NC1CCCCC1)N1CCN(c2ccc(Cl)cc2)CC1 | 6.94%
O=C(c1ccccc1Cc1ccccc1)N1CCN(S(=O)(=O)c2ccccc2Br)CC1 | 3.3%
COc1ccc(S(=O)(=O)N2CCN(C(=O)CCSc3ccccc3)CC2)cc1 | 7.76%
O=C(CNC(=O)c1ccccc1Br)N/N=C/c1ccco1 | 5.21%
O=C(c1ccc(S(=O)(=O)NCC2CCCO2)cc1)N1CCN(c2ccccc2F)CC1 (stereo unspecified) | 5.89%
COc1ccc(N2CCN(C(=O)c3ccc(CS(=O)Cc4ccc(Cl)cc4)o3)CC2)cc1 (stereo unspecified) | 14%

Compound | inhibition
COc1ccc(S(=O)(=O)Cc2ccc(C(=O)N3CCN(c4ccc(Cl)cc4)CC3)o2)cc1 | 4.84%
C=CCN(Cc1ccc(Cl)s1)C(=O)c1cc(S(=O)(=O)N2CCOCC2)ccc1F | 1.3%
COc1ccc(NC(=O)/C(=C\c2cc(OC)c(OC)cc2[N+](=O)[O-])NC(=O)c2ccccc2)cc1 | 9.89%
COc1cc(/C=C(/NC(=O)c2ccccc2)C(=O)Nc2ccccc2)c([N+](=O)[O-])cc1OC | 4.35%
C=CCn1c(COc2ccccc2)nnc1SCC(=O)N/N=C/c1cc(Cl)ccc1O | 11%
C=CCn1c(CNc2ccccc2)nnc1SCC(=O)N/N=C/c1ccccc1O | 3.95%
C=CCn1c(CNc2ccc(C)cc2)nnc1SCC(=O)N/N=C/c1ccc(O)cc1 | 30.4%
C=CCn1c(COc2ccccc2)nnc1SCC(=O)N/N=C/c1ccc(C)cc1 | 1.44%
COc1c(N)c2c(c([N+](=O)[O-])c1OC)C(=O)OC2 | -0.66%
C/C(=N\OCC(=O)Nn1c(=O)[nH]c2ccccc2c1=O)c1ccccc1 | 10.5%
Cc1cc(C)nc(NN=C(c2ccccc2)c2ccccc2)n1 | 7.14%
CC1=C(C(=O)Nc2ccccc2C(=O)NCCCOC(C)C)SCCO1 | -0.28%
O=C(Nc1ccc(Br)cc1)c1cccc(N2C(=O)C3C4C=CC(C4)C3C2=O)c1 (stereo unspecified) | 7.3%
O=C(Nc1ccccc1)c1cccc(N2C(=O)C3C4C=CC(C4)C3C2=O)c1 (stereo unspecified) | 8.69%
CN1CCOCCOCCN(C)C1=O | 8.52%
O=C(Cc1cccc2ccccc12)NC(=S)Nc1cccc(C(=O)O)c1 | 5.5%
COc1ccc(C=NNC(=S)NC23CC4CC(CC(C4)C2)C3)cc1OC | 7.09%
COc1cc(/C=N/NC(=O)NC23CC4CC(CC(C4)C2)C3)ccc1OCC(N)=O | 7.72%
O=C(N/N=C/c1ccncc1)NC12CC3CC(CC(C3)C1)C2 | 10.9%
COc1ccc(/C=N/N=C2\CC3CCC2(C)C3(C)C)cc1O (stereo unspecified) | 5.9%
O=C(N/N=C/c1ccc(O)cc1O)NC12CC3CC(CC(C3)C1)C2 | 15%
COc1ccc(/C=N/NC(=O)C2C3CCCCC32)cc1OC (stereo unspecified) | 10.4%
COc1ccc(C=NNC(=O)NN=Cc2ccc(OC)c(OC)c2)cc1OC | 3.42%
COc1ccc(/C=C2/S/C(=N/N=C3\CC4CCC3(C)C4(C)C)NC2=O)cc1 (stereo unspecified) | 7.33%

Source: PubChem BioAssay AID624330 (Southern Research Specialized Biocontainment Screening …, 2012)
